Results from PubChem BioAssay AID504582 (Broad Institute, 2011).
Screen size: about 340,000 compounds; about 2,300 (0.68%) were called active. The full list was thinned out, with actives kept by preference. A number with no mark means an inactive call. No stated cut-off is given here; in the data, active means growth rescue above about 28% (passing the limit was not always enough); inconclusive means no clear call, values can overlap the other calls.

test: rescue of yeast from PfHsp40 toxicity, primary screen, S. cerevisiae, ATP luminescence (AID 504582);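 further: yeast W303a lacking pdr1 and pdr3 grown in galactose medium; growth measured after three days at 30 °C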; settings: S. cerevisiae expressing PfHsp40, growth rescue, at 12.5 µM, stronger effect = higher value

Row | SMILES | growth rescue
1 | CCN(CC)CCCNC(=O)CCn1nc(-c2ccc(Cl)cc2)ccc1=O | -0.666%
2 | CN(C)CC1Oc2ccccc2OC1(O)c1ccccc1 (centres undefined) | 472% (active)
3 | Cc1ccc(S(=O)(=O)N2CCOCC2)cc1C(=O)Nc1ccccc1N1CCCC1 | 0.57%
4 | O=C(NCCCN1CCOCC1)c1cc(-c2ccc(Cl)cc2)on1 | 0.597%
5 | Cc1ccc(-n2c(C)nnc2SCC(=O)NC2CC2)cc1 | 0.655%
6 | CCOc1cccc(NC(=O)Cn2nc(-c3ccc4c(c3)OCCO4)ccc2=O)c1 | 1.19%
7 | O=C(Cn1nnc(-c2ccccc2)n1)N/N=C/c1ccc(-c2ccc(Cl)cc2)o1 | -1.63%
8 | O=S(=O)(c1cccc(Cn2nnc(-c3ccc(F)cc3)n2)c1)N1CCOCC1 | 1.33%
9 | Cc1ccc2nc(C)c3c(c2c1)N(c1ccccc1)CC3 | -0.127%
10 | CC(=O)c1cc(NC(=O)c2ccccc2)c(=O)oc1/C=C/N(C)C | 1.15%
11 | COc1cccc2c(=O)n(CC(=O)N3CCCCCC3)ccc12 | -0.593%
12 | COc1ccc2sc(-c3ccc(S(C)(=O)=O)cc3)c(C#Cc3cncn3C)c2c1 | -1.56%
13 | CC(=O)N1N=C(c2ccncc2)OC1(Cc1ccccc1)Cc1ccccc1 | -0.493%
14 | Cc1ccc(NC(=O)COc2ccc(/C=N\NC(=O)c3cccnc3)cc2)cc1C | -0.012%
15 | Cc1cccc(NC(=O)c2cccc(C(=O)Nc3cccc(C)c3C)n2)c1C | -0.654%
16 | COc1ccc2[nH]c(C(=O)N3CCN(C)CC3)c(C)c2c1 | -0.899%
17 | COc1cc(OC)nc(N/N=C(\c2ccccc2)c2ccncc2)n1 | 0.409%
18 | COc1cc(NC(=O)CSc2ccc(-c3cccnc3)nn2)cc(OC)c1 | -0.74%
19 | CC(=O)c1cccc(NC(=S)N2CCN(S(C)(=O)=O)CC2)c1 | -0.215%
20 | O=C(NCCC1=CCCCC1)c1ccc(Cl)c([N+](=O)[O-])c1 | 34.2% (active)

Row | SMILES | growth rescue
21 | CC(=O)OCc1cc(=O)n(C)c(=O)n1C | -0.117%
22 | Cc1cc(C(=O)CC#N)c(C)n1CC(F)(F)F | 0.147%
23 | Cc1ccc(S(=O)(=O)N2CCOCC2)cc1NC(=O)COC(=O)c1cnccn1 | 0.734%
24 | Cn1c(=O)n(C)c2cc(C(=O)Nc3ccc(Br)cc3)ccc21 | -1.51%
25 | COc1ccccc1/C=N\Nc1cc(C)nc(-n2nc(C)cc2C)n1 | 143% (active)
26 | CCCCC(=O)NC(c1ccc(OC)c(OC)c1)c1ccc2cccnc2c1O (centres undefined) | 222% (active)
27 | CCOC(=O)c1ccc(N2C(=O)CC(N3CC(C)OC(C)C3)C2=O)cc1 (centres undefined) | -0.556%
28 | COc1ccc(OCC(O)CN(C)C(=O)C(C)Oc2ccccc2)cc1 (centres undefined) | -0.614%
29 | CCOC(=O)N1CCN(C(=O)C(=O)Nc2sc3c(c2C#N)CC(C)(C)OC3)CC1 | -1.13%
30 | O=C1C2(Cl)C3(Cl)C4(Cl)C(Cl)(Cl)C5(Cl)C3(Cl)C1(Cl)C5(Cl)C24Cl (centres undefined) | 78.8% (active)
31 | COc1ccc(CCNS(=O)(=O)c2cccc3cccnc23)cc1OC | 0.122%
32 | O=S(=O)(NCc1ccccc1)c1ccc(S(=O)(=O)N2CCCC2)cc1 | 0.759%
33 | CC(=O)/C(=N\Nc1ccc(Cl)cc1Cl)Sc1cccc2cccnc12 | 67.7% (active)
34 | O=C(CN(c1ccc2c(c1)OCCO2)S(=O)(=O)c1ccccc1)Nc1ccc2c(c1)OCO2 | 0.974%
35 | CCCNC(=O)CSc1nc(Cc2ccccc2)nc2ccccc12 | 1.34%
36 | COc1ccc(N2CCN(c3ccc([N+](=O)[O-])cc3Cl)CC2)cc1 | -0.626%
37 | O=C(c1ccc(-c2ccccc2)cc1)C1CCCN(C(=O)c2cncs2)C1 (centres undefined) | 373% (active)
38 | O=C(COC(=O)c1ccc(Br)o1)NC12CC3CC(CC(C3)C1)C2 | 4.21%
39 | COc1ccc2[nH]c3c(C)c4cc[n+](C)cc4c(C)c3c2c1 | 122% (active)
40 | O=S(=O)(NCCc1ccccc1)c1ccccc1 | -1.03%

Row | SMILES | growth rescue
41 | O=C1Nc2cc(Cl)c(Cl)cc2N(O)N1c1cc(Cl)cc(Cl)c1 | 7.24%
42 | COC(=O)[C@@H]1C[C@@]2(O)[C@H](O)[C@H](O)[C@H](O)C[C@H]2N1Cc1ccc(C)s1 | -1.59%
43 | CC1(C(=O)O)CCC(C(=O)Nc2ccc(Cl)c(Cl)c2)C1(C)C (centres undefined) | -0.486%
44 | Cc1c(C(=O)Nc2ccccn2)oc2ccc(Br)cc12 | -0.794%
45 | COc1ccccc1CNC(=O)C1CCN(C(=O)[C@@H]2Cc3ccccc3CN2)CC1 | -0.254%
46 | COc1ccc(OCC(O)CNCCNc2nccc(C(F)(F)F)n2)cc1 (centres undefined) | 62.4% (active)
47 | O=C(Nc1ccc2ccccc2c1[N+](=O)[O-])c1ccccc1 | 0.461%
48 | CC/C(=C\c1ccc(Cl)cc1)c1ccncc1 | 0.0255%
49 | O=C(NNc1cc(Cl)ccc1Cl)c1cccnc1Cl | 0.035%
50 | CCN1CCN(C(=O)CN(C)S(=O)(=O)c2ccc3ccccc3c2)CC1 | -0.824%
51 | Cc1ccc(NC(=O)NC(=O)N(C2CCCCC2)S(=O)(=O)c2ccccc2)cc1 | -1.71%
52 | O=C(NN=Cc1ccccc1)c1ccccc1 | 0.391%
53 | COC(=O)c1sc(N)c(C(=O)OC)c1COC(=O)CNS(=O)(=O)c1ccc(C)cc1 | 0.164%
54 | COc1ccccc1C(=O)Nc1ccc(OCc2nnc3c4ccccc4c(C)nn23)cc1 | 1.5%
55 | Cn1cc(Cl)c(C(=O)NNC(=S)Nc2cccc(Cl)c2)n1 | -0.14%
56 | CNC(=S)N1CCC(NC(=O)C(Cc2ccc(F)cc2)NC(C)=O)CC1 (centres undefined) | -1.81%
57 | CC1(C)NC(=O)N(CCCCSc2ccc(Cl)cc2)C1=O | 0.18%
58 | Oc1ccccc1C1=NN(c2ccccc2)C(c2ccccc2)C1 (centres undefined) | 134% (active)
59 | COC(=O)C(C(=O)Nc1cccc(C)n1)C1CCCCCC1 (centres undefined) | -0.474%
